Active and inactive are the calls of the source.

The nature of assay [1]: small molecules captured by biotinylated probe aFSTL3 – biochemical, small-molecule microarray, fluorescence 635/667, stem cell growth factor project, primary screen (AID 1064).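 Also: measures binding of the biotinylated anti-FSTL3 antibody to printed compounds.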 The settings on record: higher = more signal.
Assay [2] in a line: binders from COS7 lysate, DM2A8 probe, primary screen, torsin A project, cell lysate, small-molecule microarray, fluorescence 635/667 (AID 1065). The settings on record: higher = more signal, COS7 lysate expressing mutant human TOR1A.
A short description of assay [3]: small molecules captured by biotinylated probe aFGF2 – biochemical, small-molecule microarray, fluorescence 635/667, stem cell growth factor project, primary screen (AID 1067).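 Also: measures binding of biotinylated aFGF2 protein to printed compounds on slides; z-score merges feature fluorescence and signal-to-noise across triplicate slides.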 The settings on record: higher = more signal.
Assay [4] in a line: small molecules captured by biotinylated probe aFGF10 – biochemical, small-molecule microarray, fluorescence 635/667, stem cell growth factor project, primary screen (AID 1071).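 Also: score merges 667 nm spot intensity and signal to noise from triplicate slides.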 The settings on record: higher = more signal.
For assay [5], the target named is Neurogenic locus notch homolog protein 2 (Homo sapiens) (UniProt Q04721). The assay is described as follows: small molecules binding Notch2 protein – biochemical, small-molecule microarray, 635 nm fluorescence, stem cell growth factors, primary screen (AID 1073). The settings on record: higher = more signal.
Assay [6] has as its target Pro-neuregulin-1, membrane-bound isoform (Homo sapiens) (UniProt Q02297). Put plainly: small molecules binding neuregulin-1 protein – biochemical, small-molecule microarray, fluorescence 635/667, psychiatric disease protein project, primary screen (AID 1075).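 Also: score combines 667 nm spot fluorescence with signal to noise.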 The settings on record: NRG1 binding, 635 nm fluorescence, higher = more signal.
Assay [7] relates to Neuregulin-1 EGF-like domain. Put plainly: small molecules binding NRG1 EGF domain – biochemical, small-molecule microarray, 635 nm fluorescence, primary screen (AID 1081).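 Also: binding of the protein to compounds printed on small-molecule microarray slides.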 The settings on record: higher = more signal.
A short description of assay [8]: FRG1 expression reporter modulators in myotubes – cell-based, C2C12 myotubes, firefly/Renilla luciferase, luminescence, FRG1 inhibition for FSHD, primary screen (AID 1084). The settings on record: FRG1 promoter luciferase, higher = more signal, called active from +8 up or from −8 down.
Assay [9] can be described thus: small molecules captured by biotinylated probe aFST – biochemical, small-molecule microarray, fluorescence 635/667, stem cell growth factor project, primary screen (AID 1086).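 Also: score merges 667 nm fluorescence with signal-to-noise of each printed compound spot.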 The settings on record: higher = more signal.
Assay [10] in a line: binders of probe aHhip on microarray, primary screen, stem cell growth factor project, biochemical, small-molecule microarray, fluorescence 635/667 (AID 1087).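 Also: score merges spot fluorescence at 667nm with spot signal to noise ratio.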 The settings on record: higher = more signal.
The subject of assay [11] is PRMT1 (protein arginine N-methyltransferase 1). Put plainly: small molecules binding arginine methyltransferase PRMT1 – biochemical, small-molecule microarray, 635 nm fluorescence, primary screen (AID 1088).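 Also: binding of Prmt1 protein to compounds spotted on small-molecule microarray slides.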 The settings on record: higher = more signal.
Assay [12] is described as follows: growth effects on S. cerevisiae YJM789 – YJM789 clinical isolate, OD600, 24 h, basal, primary screen (AID 1089).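 Also: growth of clinical yeast isolate S. cerevisiae YJM 789 seeded 1000 cells per well; test concentration not given here.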 The settings on record: higher = more signal, called active from +8 up or from −8 down.
Assay [13] can be described thus: S. pombe growth modifiers, basal conditions – strain 972, OD600, 24 h, no modulator, primary screen (AID 1090).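 Also: basal condition with compound alone and no growth modifier present; test concentration not given here.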 The settings on record: S. pombe 972 growth, higher = more signal, called active from +8 up or from −8 down.
Assay [14] is described as follows: budding yeast growth modifiers under rapamycin – strain BY4716, OD600, 96 h, primary screen (AID 1091). Also: test concentration not given here. The settings on record: S. cerevisiae BY4716 + rapamycin, higher = more signal, called active from +8 up or from −8 down.
For assay [15], the target named is Torsin-1A-interacting protein 2 (Homo sapiens) (UniProt Q8NFQ8). Put plainly: small molecules binding lysate-expressed LULL1 – cell lysate, human LULL1 lysate, 635/667 nm fluorescence, primary screen (AID 1092).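 Also: probe is lysate of COS7 cells overexpressing human LULL1; score merges per-feature 667 nm fluorescence with signal-to-noise.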 The settings on record: small-molecule microarray, hLULL1 lysate binding, 635 nm fluorescence; higher = more signal.
Chain of Torsin-1A-interacting protein 2 (Homo sapiens) (Q8NFQ8 whole entry, looked up): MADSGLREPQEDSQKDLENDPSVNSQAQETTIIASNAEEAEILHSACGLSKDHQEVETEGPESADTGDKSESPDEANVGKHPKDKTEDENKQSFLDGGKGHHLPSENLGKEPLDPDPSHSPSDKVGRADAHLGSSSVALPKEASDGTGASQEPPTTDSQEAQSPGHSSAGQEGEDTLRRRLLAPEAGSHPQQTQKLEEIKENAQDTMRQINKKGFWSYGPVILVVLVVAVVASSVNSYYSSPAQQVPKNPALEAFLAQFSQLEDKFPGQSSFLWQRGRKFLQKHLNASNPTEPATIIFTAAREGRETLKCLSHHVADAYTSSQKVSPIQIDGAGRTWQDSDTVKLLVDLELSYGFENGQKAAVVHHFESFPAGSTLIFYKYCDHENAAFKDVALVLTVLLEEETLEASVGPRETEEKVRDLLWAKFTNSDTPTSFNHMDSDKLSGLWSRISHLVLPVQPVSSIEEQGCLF
Assay [16] can be described thus: optical density change of DRC41 E. coli – strain DRC41, OD650, 24 h, E. coli filamentation project, primary screen (AID 1093).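 Also: MC1000 strain lacking acrAB efflux and sulA so SOS filamentation is blocked; test concentration not given here.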 The settings on record: E. coli DRC41 growth, higher = more signal, called active from +8 up or from −8 down.
Assay [17] can be described thus: probe aLefty2 binding to arrayed compounds – biochemical, biotinylated probe, 635/667 nm fluorescence, primary screen (AID 1094).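 Also: score merges spot fluorescence near 667 nm with spot signal-to-noise ratio.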 The settings on record: small-molecule microarray, higher = more signal.
Assay [18] deals with Noggin (protein binding on small-molecule microarray). The assay is described as follows: small molecules binding Noggin protein – biochemical, 635/667 nm fluorescence, primary screen (AID 1095).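 Also: score merges 667 nm feature fluorescence with signal to noise over triplicate slides.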 The settings on record: 635 nm fluorescence, higher = more signal.
The target in assay [19] is Neurogenic locus notch homolog protein 3 (Homo sapiens) (UniProt Q9UM47). The assay is described as follows: small molecules binding NOTCH3 protein – biochemical, 635/667 nm fluorescence, primary screen (AID 1096). The settings on record: small-molecule microarray, 635 nm fluorescence, higher = more signal.
Chain of Neurogenic locus notch homolog protein 3 (Homo sapiens) (Q9UM47 whole entry, looked up): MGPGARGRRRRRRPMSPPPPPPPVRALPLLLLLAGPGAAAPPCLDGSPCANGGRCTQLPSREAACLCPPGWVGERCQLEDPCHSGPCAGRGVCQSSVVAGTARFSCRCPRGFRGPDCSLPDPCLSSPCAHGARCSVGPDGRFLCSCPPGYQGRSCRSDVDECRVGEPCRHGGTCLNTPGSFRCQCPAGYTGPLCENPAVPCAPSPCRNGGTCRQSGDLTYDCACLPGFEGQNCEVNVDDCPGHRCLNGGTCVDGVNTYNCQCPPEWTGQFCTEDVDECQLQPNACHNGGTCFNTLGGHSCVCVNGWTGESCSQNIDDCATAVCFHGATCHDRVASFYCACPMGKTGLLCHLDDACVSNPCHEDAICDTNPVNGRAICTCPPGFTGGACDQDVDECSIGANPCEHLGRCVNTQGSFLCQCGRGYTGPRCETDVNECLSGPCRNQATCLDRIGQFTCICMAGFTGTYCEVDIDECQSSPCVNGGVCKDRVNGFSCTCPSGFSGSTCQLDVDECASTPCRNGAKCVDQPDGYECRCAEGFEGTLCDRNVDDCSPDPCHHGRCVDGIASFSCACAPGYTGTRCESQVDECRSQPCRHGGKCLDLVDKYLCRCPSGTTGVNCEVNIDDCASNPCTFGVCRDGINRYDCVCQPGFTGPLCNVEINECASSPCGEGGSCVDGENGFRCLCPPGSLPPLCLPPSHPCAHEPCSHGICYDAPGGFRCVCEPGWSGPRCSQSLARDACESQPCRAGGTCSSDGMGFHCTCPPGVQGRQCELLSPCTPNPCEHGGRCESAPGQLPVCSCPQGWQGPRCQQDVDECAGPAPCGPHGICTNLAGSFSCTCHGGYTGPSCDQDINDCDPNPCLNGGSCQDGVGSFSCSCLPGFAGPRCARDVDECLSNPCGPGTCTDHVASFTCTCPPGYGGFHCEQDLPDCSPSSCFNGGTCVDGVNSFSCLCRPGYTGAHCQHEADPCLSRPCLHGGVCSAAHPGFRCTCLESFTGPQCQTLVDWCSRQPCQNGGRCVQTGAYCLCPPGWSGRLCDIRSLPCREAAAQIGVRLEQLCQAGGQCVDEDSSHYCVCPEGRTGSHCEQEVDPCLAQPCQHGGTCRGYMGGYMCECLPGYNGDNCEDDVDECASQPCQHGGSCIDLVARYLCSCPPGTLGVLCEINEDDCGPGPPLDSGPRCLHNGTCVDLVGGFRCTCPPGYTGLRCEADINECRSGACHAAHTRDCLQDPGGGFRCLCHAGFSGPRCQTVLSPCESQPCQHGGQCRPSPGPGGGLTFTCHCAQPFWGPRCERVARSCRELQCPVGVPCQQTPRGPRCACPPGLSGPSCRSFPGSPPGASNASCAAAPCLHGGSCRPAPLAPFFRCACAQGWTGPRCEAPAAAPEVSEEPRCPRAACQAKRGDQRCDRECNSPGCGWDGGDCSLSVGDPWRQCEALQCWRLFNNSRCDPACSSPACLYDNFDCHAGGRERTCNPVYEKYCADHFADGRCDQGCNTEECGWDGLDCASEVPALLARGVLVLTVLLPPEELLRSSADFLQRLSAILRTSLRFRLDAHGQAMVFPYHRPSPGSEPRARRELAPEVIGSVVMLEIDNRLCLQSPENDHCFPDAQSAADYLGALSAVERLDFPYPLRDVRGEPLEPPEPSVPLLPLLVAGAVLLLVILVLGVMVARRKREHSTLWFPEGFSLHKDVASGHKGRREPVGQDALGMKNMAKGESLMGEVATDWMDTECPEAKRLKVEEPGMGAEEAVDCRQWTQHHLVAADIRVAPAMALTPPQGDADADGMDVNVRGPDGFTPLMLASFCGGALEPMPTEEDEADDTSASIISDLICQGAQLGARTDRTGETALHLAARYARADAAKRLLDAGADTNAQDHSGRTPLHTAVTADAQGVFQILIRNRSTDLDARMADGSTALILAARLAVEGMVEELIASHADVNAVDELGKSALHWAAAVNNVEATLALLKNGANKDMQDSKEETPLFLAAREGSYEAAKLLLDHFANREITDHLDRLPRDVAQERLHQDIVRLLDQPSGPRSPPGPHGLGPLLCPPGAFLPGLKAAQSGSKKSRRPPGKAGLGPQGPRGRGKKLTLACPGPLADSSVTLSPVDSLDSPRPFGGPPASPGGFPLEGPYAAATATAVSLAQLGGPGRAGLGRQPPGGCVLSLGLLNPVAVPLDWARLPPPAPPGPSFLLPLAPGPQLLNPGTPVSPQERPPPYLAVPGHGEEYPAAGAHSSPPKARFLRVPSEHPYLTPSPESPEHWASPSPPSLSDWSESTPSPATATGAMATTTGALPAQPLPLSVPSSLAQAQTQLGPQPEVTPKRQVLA
Assay [20] in a line: probe aEGFR binding to arrayed compounds – biochemical, biotinylated probe, 635/667 nm fluorescence, primary screen (AID 1097).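 Also: probe is a biotinylated anti-EGFR antibody binding compounds printed on slides; score combines fluorescence near 667 nm and signal to noise of each spot.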 The settings on record: small-molecule microarray, higher = more signal.

Chain of Pro-neuregulin-1, membrane-bound isoform (Homo sapiens) (Q02297 whole entry, looked up, the tested form may be a part, canonical isoform): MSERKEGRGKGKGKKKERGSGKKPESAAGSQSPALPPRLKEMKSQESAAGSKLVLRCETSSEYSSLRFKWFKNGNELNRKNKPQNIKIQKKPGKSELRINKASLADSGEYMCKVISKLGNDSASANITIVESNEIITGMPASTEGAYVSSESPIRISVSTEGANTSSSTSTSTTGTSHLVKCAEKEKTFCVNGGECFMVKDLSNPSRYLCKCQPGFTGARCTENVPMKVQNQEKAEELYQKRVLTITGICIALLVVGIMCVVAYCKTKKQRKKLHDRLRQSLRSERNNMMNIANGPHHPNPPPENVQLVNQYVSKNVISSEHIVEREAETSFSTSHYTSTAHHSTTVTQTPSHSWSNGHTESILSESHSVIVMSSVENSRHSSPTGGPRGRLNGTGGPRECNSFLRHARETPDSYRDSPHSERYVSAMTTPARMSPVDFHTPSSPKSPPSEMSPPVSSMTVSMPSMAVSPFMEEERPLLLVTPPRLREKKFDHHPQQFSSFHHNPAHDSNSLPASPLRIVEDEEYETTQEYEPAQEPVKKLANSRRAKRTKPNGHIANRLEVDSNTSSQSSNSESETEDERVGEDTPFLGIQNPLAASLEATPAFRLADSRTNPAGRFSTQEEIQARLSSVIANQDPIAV

Regarding `CCOC(=O)C[C@H]1[C@H](OC(=O)c2ccccc2-c2ccccc2)[C@@H](NC(=O)CC(C)C)c2cc(OCCCO)ccc2N1C(=O)c1ccccc1`, the composite z-score in assay [1] is -0.565; in [2] it was 0.115; in assay [3] it was -0.0632; in assay [4], 0.351; in assay [5] it was 0.527; in [6], 0.092. Besides, the composite z-score in assay [7] was 0.606; in [9], 0.324; in assay [10], -0.137; in assay [11], 0.768; in assay [15] it was 0.583; in assay [17], -0.0859. For the same compound, the composite z-score in assay [18] was 1.3; in assay [19] it was 1.09; in [20] it was -0.159. The z-score in assay [8] was 0.077 (inactive); in assay [12], -0.959 (inactive); in assay [13], -0.613 (inactive); in [14] it was -1.52 (inactive); in assay [16], 0.482 (inactive).

With `C[C@]1(C(=O)NCC(F)(F)F)c2ccccc2C(=O)N(Cc2cc(C(F)(F)F)cc(C(F)(F)F)c2)[C@H]1c1ccc(CO)cc1`, the composite z-score was 0.227 in assay [1]; -0.616 in [2]; -0.0578 in [3]; 0.0766 in assay [4]; -0.317 in assay [5]; 0.275 in assay [6]. Besides, the composite z-score was 1.11 in assay [7]; 0.0351 in assay [9]; -0.0994 in assay [10]; 0.594 in assay [11]; 1.35 in assay [15]; -0.114 in assay [17]. Moreover, the composite z-score is -0.736 in [18], -0.802 in assay [19] and -0.11 in assay [20]. In addition, the z-score was 0.549 (inactive) in assay [8]; 0.182 (inactive) in assay [12]; -0.0136 (inactive) in assay [13]; -0.0066 (inactive) in assay [14]; 1.07 (inactive) in assay [16].

As for `CCCCC(=C=CC[C@H](O)c1ccccc1OCCO)CCO`, the composite z-score in [1] is -0.121; in assay [2], -0.46; in assay [3] it was -0.0579; in assay [4] it was 0.656; in assay [5], -0.543; in assay [6] it was 1.4. The composite z-score in assay [7] was 0.787; in [9] it was -0.299; in [10] it was 0.0749; in assay [11], 0.95; in assay [15], 1.04; in assay [17], -0.19. For the same compound, the composite z-score is -0.0419 in [18], -0.102 in assay [19] and -0.0664 in assay [20]. Moreover, the z-score in assay [8] was 0.125 (inactive); in assay [12] it was 0.149 (inactive); in assay [13], -0.211 (inactive); in [14], -0.34 (inactive); in [16] it was 0.288 (inactive).

On to `COc1ccc([Si](C)(C)[C@@H]2[C@@H](CC(=O)N3Cc4ccccc4C[C@H]3CO)O[C@]3(C(=O)N(Cc4ccc(I)cc4)c4ccccc43)[C@H]2C)cc1`, for which the composite z-score was -0.127 in assay [1]; 0.0826 in assay [2]; -0.136 in assay [3]; 0.184 in [4]; 0.472 in [5]; 0.537 in assay [6]. For the same compound, the composite z-score in [7] is 0.909; in [9], 0.259; in assay [10] it was -0.204; in [11] it was 1.57; in assay [15] it was 0.603; in assay [17], 0.0007. Also, the composite z-score is 1.92 in [18], 1.1 in assay [19] and -0.0982 in assay [20]. For the same compound, the z-score in assay [8] is -2.83 (inactive); in assay [12], 0.391 (inactive); in [13], 0.956 (inactive); in assay [14] it was 2.07 (inactive); in assay [16] it was 2.19 (inactive).

Turning to `CC(C)[Si](C#Cc1ccccc1)(O[C@H](c1ccccc1)c1cn(Cc2ccccc2)nn1)C(C)C`, the composite z-score is -0.527 in assay [1]; 0.884 in [2]; -0.123 in assay [3]; 0.76 in assay [4]; 0.534 in [5]; 0.8 in [6]. Moreover, the composite z-score in assay [7] was 1.28; in assay [9], 0.0643; in [10], 0.107; in assay [11], 1.02; in assay [15] it was 2.04; in assay [17], -0.195. For the same compound, the composite z-score was 1.08 in [18], 1.01 in assay [19] and -0.133 in assay [20]. Also, the z-score in assay [8] was 0.92 (inactive); in assay [12], -1.94 (inactive); in assay [13] it was -19.9 (active); in assay [14], -2.28 (inactive); in assay [16], 2.14 (inactive).

The values are drawn from PubChem BioAssay.
